Only a selection was taken, and hits are over-represented in it overall.
NPR2 activator = human GC-B receptor activators, primary screen, HEK293 GC-B cells, cGMP TR-FRET, EC30 CNP. Atrial natriuretic peptide receptor 2 (Homo sapiens), P20594. 0% at EC30 CNP, 100% saturating CNP. activation, % at 10 µM. actives 0.11% (n = 370,000). AID 1920062, 2024;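 active means activation at 10 µM reaching about 35% in either raw or pattern-adjusted values, limit read from the data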
Target sequence (P20594 whole entry, looked up): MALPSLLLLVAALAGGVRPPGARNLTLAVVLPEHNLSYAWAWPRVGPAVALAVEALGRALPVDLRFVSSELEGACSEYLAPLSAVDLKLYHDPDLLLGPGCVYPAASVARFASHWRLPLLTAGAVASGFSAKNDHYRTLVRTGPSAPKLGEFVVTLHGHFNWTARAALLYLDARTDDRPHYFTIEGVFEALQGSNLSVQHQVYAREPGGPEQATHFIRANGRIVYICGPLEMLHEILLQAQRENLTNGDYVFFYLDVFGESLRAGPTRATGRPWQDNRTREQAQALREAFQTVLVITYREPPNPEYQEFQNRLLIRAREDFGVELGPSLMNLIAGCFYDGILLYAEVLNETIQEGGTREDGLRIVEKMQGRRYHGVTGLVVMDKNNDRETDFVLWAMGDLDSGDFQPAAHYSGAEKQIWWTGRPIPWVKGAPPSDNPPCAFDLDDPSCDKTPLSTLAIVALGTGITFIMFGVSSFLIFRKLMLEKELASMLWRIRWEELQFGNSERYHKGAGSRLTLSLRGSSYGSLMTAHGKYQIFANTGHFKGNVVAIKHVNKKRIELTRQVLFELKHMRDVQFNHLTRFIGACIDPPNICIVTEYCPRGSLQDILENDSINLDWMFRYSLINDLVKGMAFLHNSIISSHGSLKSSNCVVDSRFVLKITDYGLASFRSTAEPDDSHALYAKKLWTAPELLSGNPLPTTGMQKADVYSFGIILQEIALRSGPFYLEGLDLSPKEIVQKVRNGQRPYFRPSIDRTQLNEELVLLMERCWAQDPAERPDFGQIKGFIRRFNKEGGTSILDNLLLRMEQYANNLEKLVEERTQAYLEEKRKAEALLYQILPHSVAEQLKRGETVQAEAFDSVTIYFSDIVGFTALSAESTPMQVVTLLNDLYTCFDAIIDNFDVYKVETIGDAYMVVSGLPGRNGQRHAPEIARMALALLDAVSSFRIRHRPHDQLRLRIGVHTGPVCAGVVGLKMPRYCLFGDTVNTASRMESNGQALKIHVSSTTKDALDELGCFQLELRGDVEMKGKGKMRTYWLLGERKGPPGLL
GC-A act = GC-A stimulated cGMP production enhancers – HEK293 GC-A cells, cGMP TR-FRET, EC30 ANP, primary screen; AID 1671463, 2021; actives 0.14% (n = 370,000); activation, % at 10 µM; 0% at EC30 ANP, 100% saturating ANP; in the data active means activation above about 40%
HDAC3 inh = HDAC3 deacetylase inhibitors, primary screen, biochemical, fluorescence, cell-free homogeneous; Histone deacetylase 3 (Homo sapiens), O15379; recombinant HDAC3, fluorogenic peptide/trypsin coupled; inhibition, % at 8.3 µM; actives 0.15% (n = 320,000); AID 2718, 2010; in the data active means inhibition above about 26%, passing the limit was not always enough; inconclusive means no clear call, values can overlap the other calls
ALR H2O2 inh = inhibitors of human ALR sulfhydryl oxidase, primary screen, biochemical, H2O2 detection, HRP-luminol luminescence, single point; FAD-linked sulfhydryl oxidase ALR (Homo sapiens), P55789; purified ALR, DTT oxidation; inhibition, % (concentration not given with the values); actives 3.8% (n = 290,000); AID 485317, 2010;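 active means mean replicate inhibition above about 79%, with every replicate also reaching it, limit read from the data; inconclusive means only one of the two criteria met; inactive means mean below limit and not every replicate reaching it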
Starred values were filed as active, the others as inactive; ? = inconclusive; . = no result shown.

SMILES	NPR2 activator	GC-A act	HDAC3 inh	ALR H2O2 inh
COc1ccccc1C1CC(=O)NC(SCC(=O)Nc2ccccc2)=C1C#N (centres undefined)	-1	-1	.	.
COc1cc(-c2nc3ccc(C)cn3c2Nc2ccc3c(c2)OCCO3)ccc1O	39*	36	-46	91*
Cc1ccccc1-n1nc2c(c1NC(=O)c1cc3ccccc3oc1=O)CS(=O)(=O)C2	38*	31	4	-3
Cc1cc(NS(=O)(=O)c2ccccc2)ccc1NS(=O)(=O)c1ccccc1	-1	3	.	.
C[C@@H]1ON(C)[C@H]2C[C@H]3c4[nH]c5cccc(-c6ccccc6F)c5c4CCN3C(=O)[C@@H]12	4	3	.	.
CC1CCCC(NC(=O)COC(=O)CSc2ccc3ccccc3c2)C1C (centres undefined)	-2	0	19	99*
O=C(CN1CCN(c2ccc(F)cc2)CC1)N1CCOCC1	-3	1	3	88*
Nc1nc(SCc2ccc(Cl)cc2Cl)ns1	0	-5	13	99*
O=C(COC(=O)CSc1nnc(-c2ccc(Cl)cc2)o1)Nc1cc(Cl)ccc1Cl	-1	32	5	-7
CN=c1scc(-c2ccc(F)cc2)n1/N=C/c1ccc(O)c(O)c1	-4	-3	.	.
COc1ccc(CNC(=O)c2cccc(N(C)C)c2)cc1	0	-3	3	83*
CNC(=O)COC(=O)c1ccc(NC(=O)CC#N)cc1	1	1	3	98*
CC(=O)Nc1cc(-c2cccc(N)c2)cn2c(-c3ccc(C(C)=O)cc3)cnc12	35*	6	.	.
CCc1nc2ccc(C(=O)NC3CCN(Cc4ccccc4)CC3)cn2c1N(C)Cc1cc2ccccc2s1	-2	-7	.	.
O=C(NCc1cccnc1)Nc1ccc2c(c1)OCO2	-2	-2	-6	-5
COc1ccccc1NCCC(=O)OCC(=O)NC1CCCCCC1	5	2	-1	99*
C[C@H](NC(=O)c1nc[nH]c1C(=O)N(C)Cc1ccccc1)c1ccccc1	0	-1	-2	0
CCN(CC)c1ccc(CN(C(=O)c2cccs2)C2CCS(=O)(=O)C2)cc1 (centres undefined)	2	-3	2	99*
CCN(CC)c1ccc(CN2CCCCCC2)cc1	-6	-2	1	98*
COc1cc(/C=N/NC(=O)c2c(-c3ccccc3)noc2C)ccc1O	1	0	-7	99*
O=C(O)CCC(=O)c1cccc2ccccc12	5	-2	-8	-2
CC(=O)N1CCC(C(=O)N2c3ccccc3N=C(c3ccc4c(c3)OCO4)C2C(=O)Nc2c(C)cccc2C)CC1 (centres undefined)	2	1	.	.
O=C(CSc1nccn(-c2cccc(F)c2)c1=O)Nc1ccc(Cl)cc1F	-5	-1	9	99*
CCn1c(SCC(=O)Nc2ccc(N3CCOCC3)cc2)nnc1-c1ccco1	0	-2	-8	98*
Cc1cc(SCC(=O)N/N=C/c2ccc(O)c(O)c2)nc2ccccc12	0	-3	6	.
SMILES	NPR2 activator	GC-A act	HDAC3 inh	ALR H2O2 inh
COc1ccc(C(=O)/C=C/Nc2ccc(S(=O)(=O)Nc3onc(C)c3C)cc2)cc1	0	0	2	97*
CC(=O)N1CCOc2cc(S(=O)(=O)NCc3ccc(F)cc3)c(C)cc21	-7	-1	-2	-3
N[C@@H](Cc1ccc(O)c(O)c1)C(=O)O	5	-6	.	.
COc1ccc(C(=O)/C=C2\Sc3ccccc3N2C)cc1	-7	-2	-6	31
COc1ccc(CNC(=O)CN2CCN(c3ccccc3)CC2)cc1	1	0	2	.
CNc1nc(-c2ccccc2)nnc1C(F)(F)F	-1	2	0	0
O=c1[nH]n(Cc2ccccc2)c2ccccc12	-1	-1	-35	99*
O=C(COC(=O)c1ccccc1NCCO)Nc1cc(C(F)(F)F)ccc1N1CCOCC1	-1	1	-16	1
Cc1cc(Sc2nc(N)ncc2[N+](=O)[O-])ncn1	6	5	-11	98*
O=C(O)c1cc(O)ccc1-c1ccc(O)cc1	1	6	2	98*
COc1cccc(NC(=O)N2CCCCCC2)c1	3	-3	-3	-14
CCOC(=O)c1c(OCC)[nH]c2ccc(O)cc12	-1	2	-8	87*
N#CC1=C(N)SC(N)=C(C#N)C1c1ccc([N+](=O)[O-])cc1	-3	3	6	98*
NC(=O)C1CCN(CC(=O)Nc2ccccc2Sc2ccccc2)CC1	0	2	-4	-1
Cc1cc(N=Nc2ccccc2)c(NCC(O)C(O)C(O)CO)cc1C (centres undefined)	-10	-6	15	98*
O=C(NC(=S)NCCCN1CCOCC1)c1ccc(Br)cc1	2	3	-3	24
COc1ccc(OC)c(CN(CCN2CCOCC2)C(=O)Nc2ccccc2)c1	-4	-1	?	.
Nc1nc2nc[nH]c2c(=O)[nH]1	.	.	-2	-19
Oc1ccccc1CNc1ccc2c(c1)OCCO2	0	1	2	99*
O=C(N/N=C/c1ccc(O)cc1)c1cccc(C(F)(F)F)c1	2	0	-12	98*
O=C(O)c1ccc(N/N=C/c2ccc(-c3ccccc3)cc2)cc1	-3	9	.	.
O=C(CN1CCOCC1)N/N=C/c1ccccc1	1	2	4	3
NC(=S)NNc1ccnc2cc(Cl)ccc12	-10	-6	-2	103*
CCOc1cc(/C=C2/NC(=O)N(CC(=O)OC)C2=O)ccc1O	5	-2	7	96*
Cc1ccc(S(=O)(=O)Nc2ccc(O)c3ccccc23)c(C)c1	-1	4	0	95*
CN(C(=O)c1ccc(Br)o1)C1CCS(=O)(=O)C1 (centres undefined)	3	0	-6	.
Cc1ccc2[nH]c(C(=O)O)c(-c3ccccc3)c2c1	-2	-1	-4	98*
C[C@@H]1C=CCCO[C@]12C(=O)N(CC1CC1)c1ccccc12	3	-2	.	.

Source: PubChem (several laboratories)
